Results as given in PubChem BioAssay (Tox21).
Where “and” joins values, the source holds several entries; their conditions need not be identical. Equal entries are not always repeated. Inconclusive results are not listed. Calls of active or inactive are those of the source. Unless noted, the call rests on the fitted dose curve; in most records, active means well fitted curve in the direction sought with a large enough effect in the repeat runs; inconclusive means weak or mixed curves; inactive means no such curve, though single readings can be large; an effect the other way counts as inactive or inconclusive.

Tests used:
[1] = qHTS assay to identify small molecule antagonists of the thyroid receptor (TR) signaling pathway - cell viability counter screen (AID 743064); further: nearly all actives have a fitted effect of over 50% in size; further: potency means the concentration at half of the fitted maximal effect
Procedure, shortened: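 Same-well viability check: GH3.TRE-Luc cells stimulated with 1 nM T3 alongside test compound for 23.5 h, followed by CellTiter-Fluor fluorescence.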

[2] = qHTS assay to identify small molecule antagonists of the thyroid receptor (TR) signaling pathway (AID 743065); further: nearly all actives have a fitted effect of over 55% in size; further: potency means the concentration at half of the fitted maximal effect
Procedure, shortened: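 Antagonism measured as loss of luciferase signal in GH3 cells stably carrying a TRE-luciferase reporter, co-treated with compound and T3 (1 nM final) for 23.5 h at 37 C. Viability was read in the same well by CellTiter-Fluor.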

[3] = tested on: thyroid hormone receptor (rat, GH3 cells); assay: qHTS assay to identify small molecule agonists of the thyroid receptor (TR) signaling pathway (AID 743066; calls by dose curve)
[4] = target: Estrogen receptor (Homo sapiens) (UniProt P03372); assay: qHTS assay to identify small molecule antagonists of the estrogen receptor alpha (ER-alpha) signaling pathway (AID 743069; active means well fitted curve in the direction sought with a large enough effect in the signal ratio in the repeat runs, not every such curve was filed as active; the % refers to the signal ratio)
Chain of Estrogen receptor (Homo sapiens) (P03372 whole entry, looked up): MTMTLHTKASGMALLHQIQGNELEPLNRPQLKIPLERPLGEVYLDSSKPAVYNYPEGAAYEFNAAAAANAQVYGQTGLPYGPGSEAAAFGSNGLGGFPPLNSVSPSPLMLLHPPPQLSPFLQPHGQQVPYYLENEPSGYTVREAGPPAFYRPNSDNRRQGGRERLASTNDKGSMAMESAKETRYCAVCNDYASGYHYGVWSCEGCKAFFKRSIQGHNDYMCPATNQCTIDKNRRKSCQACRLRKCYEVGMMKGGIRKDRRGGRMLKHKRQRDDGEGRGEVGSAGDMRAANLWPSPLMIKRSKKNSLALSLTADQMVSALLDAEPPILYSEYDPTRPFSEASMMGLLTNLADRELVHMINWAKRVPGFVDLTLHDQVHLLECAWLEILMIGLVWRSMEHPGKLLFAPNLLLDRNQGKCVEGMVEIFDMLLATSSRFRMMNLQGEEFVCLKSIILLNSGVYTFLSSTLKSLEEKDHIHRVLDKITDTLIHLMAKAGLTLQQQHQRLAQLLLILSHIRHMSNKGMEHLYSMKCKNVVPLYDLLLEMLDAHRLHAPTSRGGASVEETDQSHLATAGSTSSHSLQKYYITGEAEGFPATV
Procedure, shortened: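 Compound effects are measured against 17beta-estradiol stimulation in HEK293 cells with a UAS-controlled beta-lactamase reporter for ER-alpha. Exposure lasts 18 hr at 37C; LiveBLAzer B/G FRET substrate follows for 2 hr at room temperature.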

[5] = qHTS assay to identify small molecule antagonists of the estrogen receptor alpha (ER-alpha) signaling pathway - cell viability counter screen (AID 743074; calls by dose curve;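 further: HEK293 cells carrying ER-alpha-UAS-bla reporter stimulated with 17beta-estradiol; nearly all actives have a fitted effect of over 45% in size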)
[6] = target: Estrogen receptor (Homo sapiens) (UniProt P03372); assay: qHTS assay to identify small molecule agonists of the estrogen receptor alpha (ER-alpha) signaling pathway (AID 743075; calls by dose curve)
[7] = qHTS assay to identify small molecule antagonists of the estrogen receptor alpha (ER-alpha) signaling pathway using the BG1 cell line (AID 743080; calls by dose curve;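 further: BG1 cells stimulated with 17beta-estradiol alongside compound; series mostly up to about 70 µM; nearly all actives have a fitted effect of over 25% in size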)
Procedure, shortened: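 Luminescence from a 4×ERE-luciferase reporter in BG1-Luc-4E2 cells served as read-out. Cells, pre-cultured 5 days in stripped-serum phenol-red-free medium, were exposed to compound with 17beta-estradiol co-stimulation for 21.5 h at 37 C.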

[8] = qHTS assay to identify small molecule antagonists of the estrogen receptor alpha (ER-alpha) signaling pathway using the BG1 cell line - cell viability counter screen (AID 743081);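 further: compound given together with 17beta-estradiol as the ER stimulus; series mostly up to about 70 µM; nearly all actives have a fitted effect of over 45% in size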
Aromatase (Homo sapiens) = Aromatase (Homo sapiens) (UniProt P11511); assay: qHTS assay to identify aromatase inhibitors (AID 743083); further: series mostly up to about 70 µM; nearly all actives have a fitted effect of over 55% in size
Chain of Aromatase (Homo sapiens) (P11511 whole entry, looked up): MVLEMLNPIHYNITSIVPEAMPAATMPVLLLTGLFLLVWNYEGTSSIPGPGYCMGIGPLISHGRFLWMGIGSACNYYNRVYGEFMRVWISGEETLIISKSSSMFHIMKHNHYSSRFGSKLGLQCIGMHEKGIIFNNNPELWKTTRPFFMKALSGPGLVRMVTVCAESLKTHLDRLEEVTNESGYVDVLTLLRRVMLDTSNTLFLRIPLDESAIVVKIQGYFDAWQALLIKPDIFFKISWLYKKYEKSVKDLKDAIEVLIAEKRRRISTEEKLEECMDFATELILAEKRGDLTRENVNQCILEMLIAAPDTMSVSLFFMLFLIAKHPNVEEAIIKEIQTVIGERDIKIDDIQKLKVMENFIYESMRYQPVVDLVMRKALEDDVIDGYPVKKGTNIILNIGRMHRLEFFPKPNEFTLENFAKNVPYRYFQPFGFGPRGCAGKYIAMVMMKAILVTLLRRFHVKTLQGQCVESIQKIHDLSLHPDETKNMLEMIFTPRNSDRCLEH

[9] = qHTS assay to identify aromatase inhibitors - cell viability counter screen (AID 743084);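 further: cells stimulated with testosterone during compound exposure; nearly all actives have a fitted effect of over 55% in size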
[10] = target: Aryl hydrocarbon receptor (Homo sapiens) (UniProt P35869); assay: qHTS assay to identify small molecule that activate the aryl hydrocarbon receptor (AhR) signaling pathway (AID 743085);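 further: HG2L7.5c1 human HepG2 liver cells with stably integrated DRE-driven firefly reporter; series mostly up to about 70 µM; nearly all actives have a fitted effect of over 15% in size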
Chain of Aryl hydrocarbon receptor (Homo sapiens) (P35869 whole entry, looked up): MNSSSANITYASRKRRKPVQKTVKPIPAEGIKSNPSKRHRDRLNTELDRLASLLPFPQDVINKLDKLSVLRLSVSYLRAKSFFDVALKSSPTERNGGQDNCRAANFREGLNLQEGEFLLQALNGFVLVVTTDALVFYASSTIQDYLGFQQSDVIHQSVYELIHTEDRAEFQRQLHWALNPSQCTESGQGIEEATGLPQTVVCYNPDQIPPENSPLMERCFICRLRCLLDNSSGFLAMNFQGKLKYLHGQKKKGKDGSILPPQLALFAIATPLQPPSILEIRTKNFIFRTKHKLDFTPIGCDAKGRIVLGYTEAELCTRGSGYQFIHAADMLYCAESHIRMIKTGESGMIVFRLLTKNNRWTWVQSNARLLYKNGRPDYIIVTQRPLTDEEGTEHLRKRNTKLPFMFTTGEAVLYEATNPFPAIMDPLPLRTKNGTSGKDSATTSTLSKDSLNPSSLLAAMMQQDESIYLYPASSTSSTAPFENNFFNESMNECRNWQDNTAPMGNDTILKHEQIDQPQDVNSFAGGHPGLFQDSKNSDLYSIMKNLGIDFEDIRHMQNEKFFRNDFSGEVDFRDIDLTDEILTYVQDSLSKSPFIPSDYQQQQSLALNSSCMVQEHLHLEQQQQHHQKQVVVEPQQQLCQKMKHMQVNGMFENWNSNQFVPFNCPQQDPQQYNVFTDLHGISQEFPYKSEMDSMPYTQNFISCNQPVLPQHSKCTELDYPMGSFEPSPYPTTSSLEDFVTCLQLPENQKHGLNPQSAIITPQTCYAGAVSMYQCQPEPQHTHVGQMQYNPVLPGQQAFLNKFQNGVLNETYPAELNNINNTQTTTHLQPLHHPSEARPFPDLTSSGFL
Procedure, shortened: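 Reporter assay in engineered HepG2 line HG2L7.5c1, whose plasmid carries twenty dioxin responsive elements upstream of firefly luciferase. Treatment lasted 24 h at 37C; ONE-Glo luminescence gauged induction.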

[11] = qHTS assay to identify small molecule that activate the aryl hydrocarbon receptor (AhR) signaling pathway - cell viability counter screen (AID 743086);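 further: HepG2 liver cells carrying the AhR DRE luciferase reporter; series mostly up to about 70 µM; nearly all actives have a fitted effect of over 45% in size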
Procedure, shortened: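 Cytotoxicity counter screen: CellTiter-Fluor signal (30 min, 37 C) in 4000 HepG2 cells/well carrying the DRE-luciferase reporter, following 24 h compound exposure at 37 C.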

[12] = target: Peroxisome proliferator-activated receptor gamma (Homo sapiens) (UniProt P37231); assay: qHTS assay to identify small molecule agonists of the peroxisome proliferator-activated receptor gamma (PPARg) signaling pathway (AID 743094; active means well fitted activation curve with a large enough effect in the signal ratio in the repeat runs, not every such curve was filed as active; the % refers to the signal ratio)
Chain of Peroxisome proliferator-activated receptor gamma (Homo sapiens) (P37231 whole entry, looked up): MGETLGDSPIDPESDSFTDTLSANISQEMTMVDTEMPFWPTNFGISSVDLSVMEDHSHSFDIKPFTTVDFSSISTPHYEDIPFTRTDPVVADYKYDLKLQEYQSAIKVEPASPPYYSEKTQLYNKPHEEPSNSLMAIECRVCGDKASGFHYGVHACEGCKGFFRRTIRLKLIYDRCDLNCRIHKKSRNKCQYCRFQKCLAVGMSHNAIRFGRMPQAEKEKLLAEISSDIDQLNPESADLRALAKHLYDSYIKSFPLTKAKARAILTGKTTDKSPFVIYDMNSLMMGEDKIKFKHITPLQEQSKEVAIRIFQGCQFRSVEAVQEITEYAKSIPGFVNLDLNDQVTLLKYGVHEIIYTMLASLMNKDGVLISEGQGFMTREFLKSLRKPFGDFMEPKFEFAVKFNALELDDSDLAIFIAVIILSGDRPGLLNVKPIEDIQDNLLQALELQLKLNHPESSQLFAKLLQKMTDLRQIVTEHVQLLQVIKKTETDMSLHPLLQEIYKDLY
Procedure, shortened: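 Quantitative HTS agonist mode: stable HEK293H line with UAS-beta-lactamase reporter under PPARg control, 17 h compound exposure at 37C, fluorescence after 1 h FRET substrate loading at room temperature.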

[13] = target: Peroxisome proliferator-activated receptor gamma (Homo sapiens) (UniProt P37231); assay: qHTS assay to identify small molecule antagonists of the peroxisome proliferator-activated receptor gamma (PPARg) signaling pathway (AID 743191; calls by dose curve; further: series mostly up to about 63 µM; nearly all actives have a fitted effect of over 30% in size)
Procedure, shortened: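 Beta-lactamase reporter under UAS control in HEK293H PPARg-bla cells; compound treatment 17 h at 37C. Read-out: fluorescence intensity after 1 h room-temperature incubation with LiveBLAzer B/G FRET substrate.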

[14] = qHTS assay to identify small molecule antagonists of the peroxisome proliferator-activated receptor gamma (PPARg) signaling pathway - cell viability counter screen (AID 743194); further: nearly all actives have a fitted effect of over 55% in size
Procedure, shortened: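 Viability was measured as CellTiter-Glo luminescence in GeneBLAzer PPARg UAS-bla HEK293H cells. These cells had been exposed 17 h at 37 C to compounds together with rosiglitazone at 50 nM final, with the beta-lactamase readout taken in the same wells.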

[15] = qHTS assay for small molecule agonists of the antioxidant response element (ARE) signaling pathway (AID 743202; active means well fitted activation curve with a large enough effect in the signal ratio in the repeat runs, not every such curve was filed as active; the % refers to the signal ratio)
Procedure, shortened: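 An ARE-responsive beta-lactamase gene stably integrated in HepG2 cells serves as reporter. After 5 h plating and 16 h compound incubation at 37 C, fluorescence of the B/G FRET substrate was measured.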

[16] = qHTS assay for small molecule activators of the heat shock response signaling pathway - cell viability counter screen (AID 743209); further: nearly all actives have a fitted effect of over 50% in size
Procedure, shortened: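 First, HSE-bla HeLa cells were seeded at 1500 cells/well and kept overnight at 37 C. Next, compounds were pinned in and incubated 5 h. After the FRET substrate step, CellTiter-Glo was added and luminescence read 30 min later.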

[17] = qHTS assay for small molecule activators of the heat shock response signaling pathway (AID 743210; active means well fitted activation curve with a large enough effect in the signal ratio in the repeat runs, with a control signal flat, not every such curve was filed as active; the % refers to the signal ratio;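 further: HeLa cells with beta-lactamase reporter driven by heat shock elements; series mostly up to about 63 µM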)
Procedure, shortened: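 In HSE-bla HeLa cells, 5 h compound incubation (37 C) precedes addition of LiveBLAzer B/G substrate; after 2.5 h at room temperature, fluorescence intensity indicates reporter induction.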

[18] = target: Estrogen receptor (Homo sapiens) (UniProt P03372); assay: qHTS assay to identify small molecule agonists of the estrogen receptor alpha (ER-alpha) signaling pathway using the BG1 cell line (AID 743079); further: nearly all actives have a fitted effect of over 20% in size; further: potency means the concentration at half of the fitted maximal effect
[19] = qHTS assay for small molecule agonists of the antioxidant response element (ARE) signaling pathway - cell viability counter screen (AID 743203; calls by dose curve; further: nearly all actives have a fitted effect of over 55% in size)
Procedure, shortened: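 Seeded at 2,000 cells/well, ARE-bla HepG2 cells were incubated 5 hrs before compound addition. After 16 hrs of treatment at 37C with 5% CO2, CellTiter-Glo reagent was added and luminescence read 30 min later.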

Measured: Potency

CC1=CCC(O)(C(C)C)CC1 (stereo not given)
not listed: [18] | [19]
inactive: all other assays above

[K+]
not listed: [12] | [13] | [15]
inactive: all other assays above

CCCC[N+](C)(CCCC)CCCC
not listed: [7] | [14] | [15] | [16] | [17]
inactive: all other assays above

CCNS(=O)(=O)c1ccc(C)cc1
not listed: [7] | [14] | [15]
inactive: all other assays above

CCOc1ccc2nc(S(N)(=O)=O)sc2c1
not listed: [7] | [10] | [13] | [15] | [18]
inactive: all other assays above

CC(=O)N1C[C@H](O)C[C@H]1C(=O)O
active: [18] 10.6 µM
not listed: [6] | [12] | [13]
inactive: all other assays above

C=COC(=O)C(C)(CC)CCC(C)C (stereo not given)
not listed: [5] | [7]
inactive: all other assays above

Cc1ccc(C(=O)Nc2ccc(S(=O)(=O)O)c3cc(S(=O)(=O)O)cc(S(=O)(=O)O)c23)cc1NC(=O)c1cccc(NC(=O)Nc2cccc(C(=O)Nc3cc(C(=O)Nc4ccc(S(=O)(=O)O)c5cc(S(=O)(=O)O)cc(S(=O)(=O)O)c45)ccc3C)c2)c1
not listed: [5] | [7] | [14] | [15]
inactive: all other assays above

COc1cc(-c2ccc(=O)[nH]n2)ccc1OC(F)F
not listed: [4] | [10] | [13] | [14] | [15] | [18]
inactive: all other assays above

Nc1ccn([C@@H]2O[C@H](CO)[C@@H](O)[C@@H]2O)c(=O)n1
active: [1] 217 nM | [2] 77 nM | [18] 24.3 µM
not listed: [4] | [12] | [15]
inactive: all other assays above

Nc1ccn([C@@H]2O[C@H](CO)[C@@H](O)C2O)c(=O)n1 (stereo not given in full)
active: [1] 531 nM and 486 nM | [2] 376 nM and 193 nM
not listed: [4] | [13] | [15]
inactive: all other assays above

CC[N+](C)(CC)CCOC(=O)C1c2ccccc2Oc2ccccc21
not listed: [4] | [6] | [7] | [17] | [18]
inactive: all other assays above

CC(=O)c1ccc2ccccc2c1
not listed: [4] | [15]
inactive: all other assays above

CCCCCCCCCCCCCCC(=O)O
not listed: [6] | [13] | [15] | [18]
inactive: all other assays above

Cc1ncc([C@@H](CCCCCCc2ccc3c(n2)NCCC3)CC(=O)O)cn1
not listed: [4] | [7] | [9] | [11] | [13] | [14] | [15]
inactive: all other assays above

COc1cc(C(=O)OC(COCCC(C)C)CN2CCOCC2)cc(OC)c1OC (stereo not given)
not listed: [4] | [7] | [8]
inactive: all other assays above
